Measured values taken from PubChem BioAssay (NCI).
About 83,000 compounds went through this panel and 20% of them were active in at least one assay; those are over-represented in the sample as a whole.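 Single-dose data. Exposure time 48 hours. Values below 10 considered active.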 Activity calls are given as the source filed them.

How the values were obtained:
Test in all cases: NCI-60 one-dose screen, 48 h (100 = growth as untreated, 0 = no growth, -100 = all killed)
Settings in all cases: 10 µM unless noted
HCT-15 colon = tested on: HCT-15 colon
HT29 colon = tested on: HT29 colon
SNB-75 CNS = tested on: SNB-75 CNS
SNB-19 CNS = tested on: SNB-19 CNS
U251 CNS = tested on: U251 CNS
PC-3 prostate = tested on: PC-3 prostate
SK-MEL-5 melanoma = tested on: SK-MEL-5 melanoma
UACC-62 melanoma = tested on: UACC-62 melanoma
SK-MEL-28 melanoma = tested on: SK-MEL-28 melanoma

Measured: growth

COc1cc(/C=N/NC(=S)NNC(=S)NC2CCCCC2)cc(OC)c1OC
inactive: HCT-15 colon 91.9% | HT29 colon 108% | SNB-75 CNS 91.5% | SNB-19 CNS 98.3% | U251 CNS 100% | PC-3 prostate 81.3% | SK-MEL-5 melanoma 92.5% | UACC-62 melanoma 85.8% | SK-MEL-28 melanoma 99%

Cc1ccc(-c2nc([P+](c3ccccc3)(c3ccccc3)c3ccccc3)c(N3C[C@H]4C[C@H](C3)c3cccc(=O)n3C4)o2)cc1
inactive: HCT-15 colon 86.8% | HT29 colon 92.3% | SNB-75 CNS 74.6% | SNB-19 CNS 64.1% | U251 CNS 58.8% | PC-3 prostate 82.7% | SK-MEL-5 melanoma 68% | UACC-62 melanoma 54.5% | SK-MEL-28 melanoma 62%

O=C(NC1=CC(=O)c2ccccc2C1=O)c1ccccc1
inactive: HCT-15 colon 29.1% | HT29 colon 71.2% | SNB-75 CNS 34% | SNB-19 CNS 36.3% | U251 CNS 21.1% | PC-3 prostate 16.6% | UACC-62 melanoma 15% | SK-MEL-28 melanoma 52.3%
active: SK-MEL-5 melanoma 0.587%

N#C/C(=C\c1ccc(-c2ccc(F)cc2)o1)c1nc(-c2ccco2)cs1
inactive: HCT-15 colon 84.5% | HT29 colon 98.7% | SNB-75 CNS 88.9% | SNB-19 CNS 101% | U251 CNS 97.3% | PC-3 prostate 93.3% | SK-MEL-5 melanoma 92.8% | UACC-62 melanoma 87.1% | SK-MEL-28 melanoma 114%

CC1=CC(=O)N(c2cccc3c(N4C(=O)C=C(C)C4=O)cccc23)C1=O
inactive: HT29 colon 18% | SNB-75 CNS 74.1% | SNB-19 CNS 102% | U251 CNS 83.9% | PC-3 prostate 94.8% | SK-MEL-5 melanoma 105% | UACC-62 melanoma 94.5% | SK-MEL-28 melanoma 103%
active: HCT-15 colon -2.7%
